In PubChem BioAssay AID743445 (Broad Institute, 2014):
The campaign covered roughly 310,000 compounds. About 1,700 (0.55%) were called active. No stated cut-off is given here; in the data, active means inhibition above about 50%; inactive means the rest. Only a selection was taken, and actives are over-represented in it overall.

Target: Histone-lysine N-methyltransferase NSD2 (Homo sapiens) (UniProt O96028)
Experiment: blockers of NSD2 lysine methylation activity – biochemical, AlphaScreen, single concentration, set 2, primary screen (AID 743445)
Conditions: NSD2 peptide methylation, 120 min, at 12.5 µM, stronger effect = higher value

Sequence of Histone-lysine N-methyltransferase NSD2 (Homo sapiens) (O96028 whole entry, looked up): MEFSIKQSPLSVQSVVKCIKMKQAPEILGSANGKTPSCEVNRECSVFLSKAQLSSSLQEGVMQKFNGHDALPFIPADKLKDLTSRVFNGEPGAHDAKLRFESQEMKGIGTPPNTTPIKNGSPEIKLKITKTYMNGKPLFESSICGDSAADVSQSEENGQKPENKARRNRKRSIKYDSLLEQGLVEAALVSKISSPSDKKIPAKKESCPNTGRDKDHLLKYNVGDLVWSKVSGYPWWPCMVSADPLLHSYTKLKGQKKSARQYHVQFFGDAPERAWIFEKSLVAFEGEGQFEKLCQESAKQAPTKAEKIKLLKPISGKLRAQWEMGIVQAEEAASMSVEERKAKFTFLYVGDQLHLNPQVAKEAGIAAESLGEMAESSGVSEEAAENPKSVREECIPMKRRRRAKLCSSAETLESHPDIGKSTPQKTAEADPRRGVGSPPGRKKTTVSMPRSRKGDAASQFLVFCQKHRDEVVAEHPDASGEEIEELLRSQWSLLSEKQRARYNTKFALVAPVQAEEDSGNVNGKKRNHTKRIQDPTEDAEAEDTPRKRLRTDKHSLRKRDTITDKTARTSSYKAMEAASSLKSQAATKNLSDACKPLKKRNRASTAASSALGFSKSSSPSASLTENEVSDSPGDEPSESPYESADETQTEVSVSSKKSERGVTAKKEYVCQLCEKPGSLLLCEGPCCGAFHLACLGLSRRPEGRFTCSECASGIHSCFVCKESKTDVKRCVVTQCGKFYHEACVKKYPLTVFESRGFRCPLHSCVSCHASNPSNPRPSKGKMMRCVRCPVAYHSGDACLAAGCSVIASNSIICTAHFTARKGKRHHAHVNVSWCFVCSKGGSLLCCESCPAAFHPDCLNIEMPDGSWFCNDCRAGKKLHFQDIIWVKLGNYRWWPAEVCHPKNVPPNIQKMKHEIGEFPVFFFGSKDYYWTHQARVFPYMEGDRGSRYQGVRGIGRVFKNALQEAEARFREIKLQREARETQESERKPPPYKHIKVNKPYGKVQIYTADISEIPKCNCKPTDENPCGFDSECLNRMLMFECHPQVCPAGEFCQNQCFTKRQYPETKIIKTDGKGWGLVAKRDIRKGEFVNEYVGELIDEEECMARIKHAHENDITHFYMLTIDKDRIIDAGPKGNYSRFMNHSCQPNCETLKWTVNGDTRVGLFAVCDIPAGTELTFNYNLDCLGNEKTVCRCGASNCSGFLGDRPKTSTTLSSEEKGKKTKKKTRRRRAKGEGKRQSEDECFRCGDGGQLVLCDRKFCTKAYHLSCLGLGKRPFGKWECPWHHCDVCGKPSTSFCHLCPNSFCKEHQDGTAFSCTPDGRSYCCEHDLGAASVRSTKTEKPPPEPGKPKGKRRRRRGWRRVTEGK

| Compound | inhibition |
| --- | --- |
| Cc1ccccc1NC(=O)COC(=O)c1ccc(Sc2ncn[nH]2)c([N+](=O)[O-])c1 | -0.523% (inactive) |
| N#Cc1ccc(CSc2nnc(-c3ccccn3)n2-c2ccc(Cl)cc2)cc1 | 3.24% (inactive) |
| Cc1cccc(OCC(=O)NCCCNC(=O)c2ccccn2)c1 | 1.46% (inactive) |
| COc1ccc(-c2ccc(C(=O)NC(C)C)c3occc23)c(C)c1 | -1.69% (inactive) |
| Cc1cc(C)cc(N(CC(=O)NCCSCc2ccco2)S(C)(=O)=O)c1 | 7.95% (inactive) |
| Cc1ccccc1-n1nc(C)c2c1N=C1C(Cl)=CC(Cl)=CN1C2c1ccc(C(=O)O)cc1 (stereo unspecified) | 51.3% (active) |
| Cc1ccccc1NC(=O)Cn1nnc(-c2ccccc2F)n1 | -1.41% (inactive) |
| CCOc1ccc(C(c2c(C)[nH][nH]c2=O)c2c(C)[nH][nH]c2=O)cc1OCC | 10.6% (inactive) |
| COc1ccccc1C(=O)CSc1nnc(-c2ccccn2)n1-c1ccccc1 | -4.28% (inactive) |
| CC(C)NC(=O)C1(C)CCCCCN1C(=O)c1ccc(-c2ccccc2)cc1 (stereo unspecified) | -1.44% (inactive) |
| CN(C)S(=O)(=O)c1cccc(NC(=O)COC(=O)/C=C/c2cccs2)c1 | -17% (inactive) |
| Cc1nnc(SCC(=O)NCc2cccs2)[nH]c1=O | -1.95% (inactive) |
| COc1ccc(NC(=O)C2(C)Cc3c(-c4cccc(NC(C)=O)c4)ccnc3O2)cc1OC (stereo unspecified) | 1.97% (inactive) |
| O=C(CNC(=O)c1ccccc1)Oc1ccc([N+](=O)[O-])cc1 | 53.4% (active) |
| COC(=O)CNC(=O)c1ccccc1[N+](=O)[O-] | 0.597% (inactive) |
| CCOc1ccc(C(CC(=O)O)NC(=O)C23CC4CC(CC(C4)C2)C3)cc1OC (stereo unspecified) | 73.2% (active) |
| CCOC(=O)c1ccccc1OC(=O)Oc1ccccc1C(=O)OCC | -0.93% (inactive) |
| Cc1cccc(OCCC(=O)Nc2ccccc2C(N)=O)c1 | 93.5% (active) |
| COC(=O)[C@H](Cc1ccccc1)NC(=O)Nc1ccc(S(N)(=O)=O)cc1 | 59.7% (active) |
| Cc1cc(=O)[nH]c(SCC(=O)Nc2ccc(F)cc2F)n1 | -12.4% (inactive) |
| O=C(CSc1nc2ccccc2s1)NN=Cc1ccc(O)cc1O | 9.45% (inactive) |
| COCCNC(=O)Nc1ccc2nc(-c3ccco3)c(-c3ccco3)nc2c1 | 104% (active) |
| COc1cccc(-c2cc3nc(NCc4ccccc4OC)n(C)c(=O)c3s2)c1 | -2.63% (inactive) |

| Compound | inhibition |
| --- | --- |
| O=C(CSc1nnnn1-c1ccccc1)NCc1ccco1 | -2.53% (inactive) |
| CCOc1ccc(C(CC(=O)O)NC(=O)Cc2ccccc2)cc1OC (stereo unspecified) | 0.638% (inactive) |
| NC(Cc1ccc(F)cc1)c1csc(Nc2nncc3ccccc23)n1 (stereo unspecified) | -3.48% (inactive) |
| CCN(CC)S(=O)(=O)c1ccc(N2CCOCC2)c(NC(=O)C(C)Oc2ccc(F)cc2)c1 (stereo unspecified) | -1.83% (inactive) |
| O=C(OCC(=O)N1CCN(c2ccccc2)CC1)c1ccc([N+](=O)[O-])s1 | 1.02% (inactive) |
| COc1ccc(-n2c(SCC(=O)NC3CCCC3)nnc2-c2ccncc2)cc1 | 7.3% (inactive) |
| CCN(CC)CCOc1ccc2c(c1)C(=NNC(=O)c1ccccn1)c1cc(OCCN(CC)CC)ccc1-2 | 64.6% (active) |
| Cn1c(=O)c2cc(NC(=O)NCCc3cccs3)ccc2n1Cc1cccc(C(F)(F)F)c1 | 0.114% (inactive) |
| CCN(CC)CCCC(C)n1c2nc(=O)[nH]c(=O)c-2nc2cc(Cl)ccc21 (stereo unspecified) | 187% (active) |
| COc1cccc2cc(/C(C)=N/NC(=O)c3ccco3)oc12 | -1.2% (inactive) |
| O=C(CSc1nc2sc3c(c2c(=O)n1-c1ccccc1)CCCC3)NN=Cc1ccc(OCc2ccccc2)cc1 | 6.16% (inactive) |
| CSc1nccc(-c2ccc(S(=O)(=O)Nc3ccc(C(O)(C(F)(F)F)C(F)(F)F)cc3)s2)n1 | 3.98% (inactive) |
| COc1cccc(N2CCN(CC(=O)N(C)Cc3ccc(F)cc3)CC2)c1 | 2.97% (inactive) |
| COc1ccc(-n2c(COc3ccc(C)cc3)nnc2SCC(=O)Nc2ccc(Oc3ccccc3)cc2)cc1 | 0.031% (inactive) |
| C=CCc1cccc2cc(C(=O)Nc3ccc(NC(C)=O)cc3)c(=O)oc12 | 52.4% (active) |
| CCOc1ccc(N(CC(=O)Nc2c(C)n(C)n(-c3ccccc3)c2=O)S(=O)(=O)c2ccc(Cl)s2)cc1 | 0.729% (inactive) |
| COCC(C)n1c(SCC(=O)NC2CCCCC2C)nc2ccccc2c1=O (stereo unspecified) | 52.7% (active) |
| Cc1ccc(C(=O)C2CCN(CC(=O)NCCC(C)C)CC2)cc1 | -1.14% (inactive) |
| Cc1nc2cc(NC(=O)NCc3ccccc3)ccc2o1 | -1.07% (inactive) |
| COC(=O)c1ccccc1N=Nc1c(C)[nH][nH]c1=O | 0.329% (inactive) |
| COc1ccccc1N(C)S(=O)(=O)c1ccc(C(=O)N2CCC(C(N)=O)CC2)cc1 | -2.68% (inactive) |
| COc1ccc(C(=O)N2CCCCC2c2cc(C(=O)Nc3ccc(F)c(Cl)c3)no2)cc1 (stereo unspecified) | -0.843% (inactive) |
| COCCn1c(C)cc(C(=O)CSc2nc3ccccc3c(=O)n2C(C)COC)c1C (stereo unspecified) | 1.34% (inactive) |

| Compound | inhibition |
| --- | --- |
| O=C(NC(c1ccc(Cl)cc1)c1cnccn1)C1CCN(Cc2ccc(Cl)cc2)CC1 (stereo unspecified) | -0.128% (inactive) |
| CCN1CCN(CCNC(=O)c2ccc3c(c2)NC(=O)/C(=C\c2cccc(Cl)c2)S3)CC1 | 2.99% (inactive) |
| O=C(N/N=C/c1cccnc1)c1cc2ccccc2cc1O | 4.16% (inactive) |
| COC(=O)c1cc(S(=O)(=O)N2CCN(c3ccccc3C)CC2)cn1C | 7.47% (inactive) |
| CCc1nc2c(OCCOc3ccccc3)cccn2c1N(C)C(=O)c1cccs1 | -0.996% (inactive) |
| O=C(Nc1ccc(N2CCOCC2)cc1)C1=COCCO1 | -0.182% (inactive) |
| CN1CCN(c2ccc(S(=O)(=O)N3CCCCC3)cc2NC(=O)Cc2ccccc2F)CC1 | 1.27% (inactive) |
| CC1(C(=O)Nc2cccc(Oc3ccccc3)c2)CCN1Cc1ccccc1Cl (stereo unspecified) | -0.732% (inactive) |
| COc1ccc(CN(CCN2CCOCC2)C(=O)c2ccc(C)cc2)cc1OC | 6.86% (inactive) |
| CCOC(=O)C(=O)N(Cc1ccccc1)c1ccccc1C(=O)Nc1cc(OC)ccc1OC | 3.11% (inactive) |
| C=CCn1c(=NC(=O)c2ccc(S(=O)(=O)N3CCCC3)cc2)sc2cc(NC(C)=O)ccc21 | 96.1% (active) |
| CN(CC(=O)Nc1ccc(F)cc1)C(=O)c1ccc(-c2ccc(Cl)cc2)o1 | -0.366% (inactive) |
| CC(=O)c1cccc(-c2cnc3c(NC=O)cc(-c4ccc(N5CCN(C)CC5)cc4)cn23)c1 | 2.68% (inactive) |
| Cc1cc(C)cc(-c2nnc(SCC(=O)NC3CC3)o2)c1 | 0.103% (inactive) |
| CCOC(=O)C1(Cc2ccccc2)CCN(Cc2cn(C(C)=O)c3ccccc23)CC1 | 3.51% (inactive) |
| CCCC1CCC2(CCCN2CCOC(=O)NCc2ccccc2)CC1 (stereo unspecified) | -1.02% (inactive) |
| COC(=O)c1nc(NC(=O)c2ccc(C(C)(C)C)cc2)n[nH]1 | -1.33% (inactive) |
| COc1cc(C(=S)NC2CCCCC2)ccc1O | 6.51% (inactive) |
| C=CCNCCCCOc1ccccc1 | 73.8% (active) |
| Cc1ccc(-n2c(SCC(=O)Nc3ccc(S(=O)(=O)Nc4nccs4)cc3)nnc2-c2cccnc2)cc1 | 6.22% (inactive) |
| CN(C)c1ccc(/C=N/Nc2cc(N3CCOCC3)nc(N3CCOCC3)n2)cc1 | 4.94% (inactive) |
| CCN(CC)CCCNC(=O)c1cc(-c2cccc(Cl)c2)on1 | 63.4% (active) |
| CS(=O)(=O)N(CC(=O)NCc1ccco1)c1ccc2c(c1)OCO2 | 65.1% (active) |

| Compound | inhibition |
| --- | --- |
| Cc1occc1-c1nnc(SCC(=O)NC2CCCCC2)o1 | 0.775% (inactive) |
| COc1ccc(NC(=O)Cn2nnc(C(=O)NCCc3ccc(OC)c(OC)c3)c2N)cc1 | 159% (active) |
| O=C(CN1CCC(NC(=O)NCc2ccccc2)CC1)Nc1ccc2c(c1)OCCO2 | -3.14% (inactive) |
| CN(C)CCNC(=O)c1ccc(-c2cn3c(-c4ccc(Oc5ccccc5)cc4)cnc3cn2)cc1 | 1.51% (inactive) |
| Nn1c(SCC(=O)Nc2cccc3ccccc23)nnc1-c1cc(-c2ccc(F)cc2)n[nH]1 | 8.09% (inactive) |
| Cc1ccc(Nc2ncnc3c2cnn3C)c(C)c1 | -0.415% (inactive) |
| CC1(C(=O)Nc2cccc3c2CCCC3)CCN1C(=O)CCc1ccc(Cl)cc1Cl (stereo unspecified) | -2.57% (inactive) |
| Nn1c(SCC(=O)N2c3ccccc3Sc3ccccc32)nnc1-c1n[nH]c2c1CCC2 | 14.3% (inactive) |
| O=C(Nc1ccccc1)N1CCN(Cc2nc3ccccc3c(=O)[nH]2)CC1 | -3.56% (inactive) |
| O=C(CSc1nnc(COc2ccccc2)n1Cc1ccco1)c1ccc2ccccc2c1 | 0.338% (inactive) |
| O=C(NCc1ccco1)C1CCCN(S(=O)(=O)c2ccc(Cl)s2)C1 (stereo unspecified) | 1.68% (inactive) |
| CCOC(=O)c1c(C)[nH]c(C)c1S(=O)(=O)N(C)CC(=O)Nc1ccccc1C | 2.08% (inactive) |
| O=C(CNS(=O)(=O)c1ccccc1F)N1CCN(c2ccccn2)CC1 | -3.13% (inactive) |
| Cc1ccc(S(=O)(=O)/N=C2\C=C(NS(=O)(=O)c3ccc(C)cc3)C(=O)c3ccccc32)cc1 | 186% (active) |
| COc1ccc([C@H]2OC(=O)C[C@H]2C(=O)N2CCN(c3ccccc3F)CC2)cc1OC | -1.64% (inactive) |
| CC(=O)N1CCCN(C2=Nc3ccccc3Sc3ccccc32)CC1 | 0.906% (inactive) |
| O=C(NCc1cccs1)C1CCN(S(=O)(=O)c2ccccc2[N+](=O)[O-])CC1 | -1.94% (inactive) |
| COC(=O)C1=C(C)N(Cc2cccc(C(F)(F)F)c2)C(=NCc2ccccc2)NC1c1ccccc1C(F)(F)F (stereo unspecified) | -2.64% (inactive) |
| CC(=O)Nc1cccc(-c2cc3nc(NCc4cccnc4)n(C)c(=O)c3s2)c1 | -4.37% (inactive) |
| Cc1ccc(-c2ccc(/C=N/NC(=O)CN3CCOCC3)o2)cc1[N+](=O)[O-] | 59.9% (active) |
| Cc1ccc(S(=O)(=O)N[C@H](CO)C(C)C)cc1 | -1.39% (inactive) |
| COc1cc(NC(=O)COC(=O)c2ccc([N+](=O)[O-])s2)cc(OC)c1OC | 72.8% (active) |
